We go through 6 compounds from PubChem BioAssay.

Assay [1] can be described thus: viability rescue of complex I mutant cybrids, primary screen, cell-based, galactose medium, ATP luminescence (AID 1645843;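 active = z-score of at least 1.8 in each of two replicates, scored against plate mean and spread of sample wells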;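 note: positive z means more ATP and so rescue of galactose-driven cybrid death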). To be noted: complex I mutant cybrid cells, 72 h, stronger effect = higher value.
A short description of assay [2]: LFS_MB_P medulloblastoma growth inhibition, cell-based, chromothripsis tumors, cisplatin or BGB combos (AID 1671449).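 Note: cells exposed for 96 hours; 0% = vehicle DMSO and 100% = killing by high DMSO.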 To be noted: LFS_MB_P medulloblastoma cells.
A short description of assay [3]: HDN33 neuroblastoma growth inhibition, cell-based, chromothripsis tumors, cisplatin or BGB combos (AID 1671450).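 Note: cells exposed to compound for four days; 0% = vehicle DMSO and 100% = cell killing by high DMSO.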 The settings on record: HDN33 neuroblastoma cells, stronger effect = higher value.
Assay [4] in a line: ICB984 medulloblastoma cell growth inhibition, synergistic combos for chromothripsis tumors, cisplatin or BGB combos (AID 1671451; call rule not given here;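 note: cells exposed for 96 hours before readout; 0% = vehicle DMSO and 100% = killing by high DMSO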). To be noted: ICB984 medulloblastoma cells, drug combinations, stronger effect = higher value.
The nature of assay [5]: LFS_MB_1R medulloblastoma cell growth inhibition, synergistic combos for chromothripsis tumors, cisplatin or BGB combos (AID 1671452).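 Note: cells exposed for 96 hours before readout.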 The settings on record: LFS_MB_1R medulloblastoma cells, stronger effect = higher value.
The nature of assay [6]: HTB85 osteosarcoma cell growth inhibition, synergistic combos for chromothripsis tumors, BGB or cisplatin IC20 combos (AID 1671453).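 Note: cells exposed for 96 hours before readout; 0% = vehicle DMSO and 100% = high DMSO killing control.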 The settings on record: HTB85 osteosarcoma cells, drug combinations, stronger effect = higher value.
A short description of assay [7]: CRL2098 osteosarcoma cell growth inhibition, synergistic combos for chromothripsis tumors, BGB or cisplatin IC20 combos (AID 1671454).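 Note: cells exposed for 96 h before readout; 0% = vehicle DMSO and 100% = killing by high DMSO.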 The settings on record: CRL2098 osteosarcoma cells, drug combinations, stronger effect = higher value.
Assay [8] can be described thus: HD-MB03 medulloblastoma cell growth inhibition, synergistic combos for chromothripsis tumors, BGB or cisplatin IC20 combos (AID 1671455; in the data active = inhibition above about 83%;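 note: 0% = vehicle DMSO and 100% = high DMSO as cytotoxic control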). To be noted: HD-MB03 medulloblastoma cells, stronger effect = higher value.
Assay [9] is described as follows: UWB1.289 ovarian carcinoma cell growth inhibition, synergistic combos for chromothripsis tumors, BGB or cisplatin combos (AID 1671456).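 Note: cells exposed to compound for four days; 0% = vehicle DMSO and 100% = killing by high DMSO.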 The settings on record: UWB1.289 ovarian carcinoma cells, stronger effect = higher value.
Assay [10] in a line: LFS_MB_2R medulloblastoma cell growth inhibition, synergistic combos for chromothripsis tumors, cisplatin combos (AID 1671457).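 Note: cells exposed to compound for four days before readout.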 To be noted: LFS_MB_2R medulloblastoma cells, stronger effect = higher value.
Assay [11] can be described thus: MDA-MB-436 breast carcinoma cell growth inhibition, synergistic combos for chromothripsis tumors, BGB or cisplatin combos (AID 1671458; call rule not given here;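 note: cells exposed for 96 hours; 0% = vehicle DMSO and 100% = killing by high DMSO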). The settings on record: MDA-MB-436 breast carcinoma growth inhibition, drug combinations, stronger effect = higher value.
Assay [12] in a line: UWB1.289_BRCA1 ovarian cancer growth, cell-based, BGB or cisplatin combinations (AID 1671459). The settings on record: UWB1.289 BRCA1 ovarian carcinoma, drug combinations, stronger effect = higher value.
Assay [13] in a line: human astrocyte viability loss, single and combined drugs, cytotoxicity control for chromothriptic childhood tumor combination screen, cell-based, BGB or cisplatin IC20 combos (AID 1671460).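 Note: cells exposed to compounds for 96 hours before viability readout; 0% = vehicle and 100% = killing control.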 The settings on record: Human astrocytes, drug combinations, stronger effect = higher value.
Assay [14] can be described thus: growth inhibition of BT084 medulloblastoma cells, cell-based, ICGC_MB145, cisplatin and BGB IC40 combos (AID 1671461).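 Note: cells exposed to drugs for 96 hours; 0% = vehicle DMSO and 100% = high DMSO full killing control.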 The settings on record: drug combinations, stronger effect = higher value.
Assay [15] is described as follows: growth inhibition of RCMB18 medulloblastoma cells, cell-based, cisplatin and BGB IC40 combos (AID 1671462).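 Note: cells exposed to compound for four days.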 To be noted: stronger effect = higher value.
Assay [16] can be described thus: growth inhibition of CRL1545 osteosarcoma cells, cell-based, cisplatin and BGB IC20 combos (AID 1671464).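 Note: cells exposed to compound for 96 hours before readout; 0% = vehicle DMSO and 100% = high DMSO killing control.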 To be noted: stronger effect = higher value.
Setting [17] is: measured here: combination with BGB IC40, at 0.05 µM.
[18] abbreviates: measured here: with BGB IC20 combination, at 0.5 µM.
The mark [19] stands for this setting: measured here: with cisplatin IC20 combination, at 0.5 µM.
Where [20] appears, read: measured here: combination with cisplatin, at 0.5 µM.
[21] abbreviates: measured here: combination with cisplatin, at 5 µM.

The inhibition is the change of the read-out against control, counted positive when it falls.

Each structure is given as a SMILES string. Calls of active or inactive are those of the source. Cut-off read from the data, not from the text of the source, unless noted: active = inhibition above about 80%; inactive = the rest.

As to `OC[C@@H](Cc1ccccc1)NC1CCCCCC1`, the z-score in [1] was -0.55 (inactive).

With `NC(=O)c1cccc2[nH]c(-c3ccc(C4CCCN4)cc3F)nc12` (stereo not drawn), the inhibition was 19.3% (inactive) in assay [2] (at 0.5 µM, stronger effect = higher value); 7.36% in assay [2] (measured here: combination with BGB IC20, at 0.005 µM); -24.3% in [2] (measured here: combination with BGB IC40, at 0.005 µM); 1.68% in assay [2] (setting [17]); 52.8% in assay [2] (measured here: combination with cisplatin, at 0.5 µM, stronger effect = higher value); 58.1% in assay [2] (measured here: combination with cisplatin, at 5 µM, stronger effect = higher value). Further, the inhibition in assay [3] (BGB combo, at 5 µM) is 54.3%; in assay [3] (at 0.5 µM), 15.5% (inactive); in assay [3] (cisplatin combo, at 5 µM), 60.1%; in [3] (setting [18]), 22.6%; in assay [3] (setting [19]), 10.8%; in assay [3] (single agent, at 5 µM), 54.9%. The inhibition in assay [4] (BGB IC20 combo, at 0.005 µM) was 3.69%; in assay [4] (BGB IC40 combo, at 0.005 µM), -38.8%; in assay [4] (BGB IC40 combo, at 0.05 µM) it was 41.6%; in [4] (at 0.5 µM), -20.7% (inactive); in assay [4] (cisplatin combo, at 0.05 µM) it was 39.3%; in assay [4] (cisplatin combo, at 0.5 µM), -35.8%. For the same compound, the inhibition is -28.7% in assay [4] (cisplatin combo, at 5 µM); -6.58% in assay [4] (measured here: 5 uM single agent, at 5 µM); -15.8% (inactive) in assay [5] (at 0.5 µM); -15.1% in [5] (setting [17]); -24.3% in assay [5] (setting [20]); 48.8% in [5] (setting [21]). The inhibition was 6.65% (inactive) in [6] (at 0.5 µM); 0.81% in assay [6] (measured here: with BGB IC20, at 0.5 µM); 37.8% in assay [6] (measured here: with BGB IC20, at 5 µM); 2.33% in [6] (measured here: with cisplatin IC20, at 0.5 µM); 51.1% in [6] (measured here: with cisplatin IC20, at 5 µM); 52.6% in assay [6] (single agent, at 5 µM). Further, the inhibition in assay [7] (at 0.5 µM) is -18.9% (inactive); in assay [7] (measured here: combination with BGB at IC20, at 0.5 µM) it was -1.16%; in assay [7] (measured here: combination with cisplatin at IC20, at 0.5 µM), -8.89%; in assay [8] (at 0.5 µM), 7.06% (inactive); in assay [8] (measured here: combo with BGB at IC20, at 0.5 µM), 1.45%; in assay [8] (measured here: combo with cisplatin at IC20, at 0.5 µM) it was 11.4%. The inhibition is 9.31% (inactive) in [9] (at 0.5 µM); -4.89% in assay [9] (measured here: inhibition with BGB combination, at 0.05 µM); -21.6% in assay [9] (measured here: inhibition with cisplatin combination, at 0.05 µM); -11.1% (inactive) in [10] (at 0.5 µM); -12.4% in [10] (setting [20]); 48.1% in assay [10] (setting [21]). Further, the inhibition is 12.2% (inactive) in [11] (at 0.5 µM); -1.6% in assay [11] (measured here: BGB combination, at 0.5 µM); 34.2% in assay [11] (measured here: BGB combination, at 5 µM); 12.5% in [11] (measured here: cisplatin combination, at 0.5 µM); 56.6% in [11] (measured here: cisplatin combination, at 5 µM); 55.7% in [12] (BGB combination, concentration series, at 5 µM). The inhibition in assay [12] (at 0.5 µM) was 12.5% (inactive); in [12] (cisplatin combination, concentration series, at 5 µM) it was 69.9%; in assay [13] (at 0.5 µM), 18.3% (inactive); in assay [13] (measured here: combo with BGB IC20, at 0.5 µM) it was 32.5%; in assay [13] (measured here: combo with cisplatin IC20, at 0.5 µM), 12%; in [14] (at 0.5 µM) it was -17.4% (inactive). Further, the inhibition is -7.13% in [14] (cisplatin combination, at 0.5 µM); 41.8% in assay [14] (cisplatin combination, at 5 µM); 14.7% in assay [14] (measured here: BGB IC40 combination 0.05 uM, at 0.05 µM); 45% in assay [14] (single agent, at 5 µM); -17.5% (inactive) in assay [15] (at 0.5 µM); 55.7% in assay [15] (cisplatin combo, at 5 µM). The inhibition in [15] (measured here: BGB IC40 combination, at 0.05 µM) was -5.7%; in [15] (setting [20]), -29.9%; in [15] (single agent, at 5 µM), 39.2%; in [16] (at 0.5 µM), -0.89% (inactive); in assay [16] (setting [18]), -14.3%; in [16] (setting [19]), 5.82%. Moreover, the inhibition is 27.4% in [16] (single agent, at 0.05 µM) and 63.4% in assay [16] (single agent, at 5 µM).

Turning to `COC(=O)CN1CCN(c2cc(OC)ncn2)CC1=O`, the z-score in assay [1] is -0.535 (inactive).

For `CCC(C)(C)NCc1c(C)cc(C)c(CO)c1C`, the z-score in [1] was -0.525 (inactive).

In the case of `Cc1ccccc1C1CCCN(C(=O)CCC(C)C)C1` (stereo not drawn), the z-score in assay [1] was -0.255 (inactive).

As to `O=C(Cn1cc(-c2cncnc2)cn1)Nc1ccnn1Cc1ccco1`, the z-score in assay [1] is 1.12 (inactive).
